Screening results (PubChem)
An excerpt weighted towards active compounds, which were near 12% of everything screened.
HP1b binding inh – HTS for Inhibitors of HP1-beta Chromodomain Interactions with Methylated Histone Tails | Chromobox protein homolog 1 (Homo sapiens), P83916 | 390,000 tested, 0.56% active | AlphaScreen HP1-beta / biotin-H3K9me3 peptide binding | Potency, µM (top dose mostly 114 µM), for inactives: top-dose activity change, negative = inhibition, usual class: inhibitors; further: potency means the concentration at half of the fitted maximal effect; nearly all actives have a fitted effect of over 70% in size
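AlphaScreen: HP1-beta (50 nM) preformed 30 min with biotin-H3(1-18)K9me3 peptide (50 nM) in PBS pH 7.4, 0.01% Tween-20. Compound added for 30 min at RT, then streptavidin donor/nickel chelate acceptor beads (10 ug/mL) for 30 min.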
G9a block – qHTS Assay for Inhibitors of Histone Lysine Methyltransferase G9a; Histone-lysine N-methyltransferase EHMT2 (Homo sapiens), Q96KQ7; G9a H3K9 monomethylation, AlphaScreen, 2 h; Potency, µM (top dose mostly 102 µM), inactives show at the top dose activity, negative = inhibition, most hits filed as inhibitors; 350,000 tested, 8.8% active; AID 504332, 2011; further: potency means the concentration at half of the fitted maximal effect; on the % scale 0 is the no-effect control and ±100 the full control effect; nearly all actives have a fitted effect of over 75% in size
Target sequence (Q96KQ7 913-1193 limits assumed): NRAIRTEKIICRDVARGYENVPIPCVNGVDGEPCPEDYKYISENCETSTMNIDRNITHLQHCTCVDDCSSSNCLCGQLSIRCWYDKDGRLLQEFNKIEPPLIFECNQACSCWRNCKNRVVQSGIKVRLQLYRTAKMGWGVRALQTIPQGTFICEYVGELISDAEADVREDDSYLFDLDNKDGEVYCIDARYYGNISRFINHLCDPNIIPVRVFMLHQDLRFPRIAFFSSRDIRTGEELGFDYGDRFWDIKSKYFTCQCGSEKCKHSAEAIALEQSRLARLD
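Using a bead-based AlphaScreen, monomethylated H3K9 product from 2 h room-temperature reactions (G9a 20 nM, peptide 500 nM, SAM 20 uM) was detected with 0.5 ug/mL rabbit anti-H3K9me1 antibody.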
JMJD2A Tudor inh – qHTS Assay for Inhibitors of JMJD2A-Tudor Domain. Potency, µM (highest dose often 114 µM), for inactives: at the top dose activity change, negative = inhibition, actives largely listed as inhibitors. AlphaScreen JMJD2A-Tudor / H3K4me3 peptide binding. Lysine-specific demethylase 4A (Homo sapiens), O75164. 390,000 tested, 4.4% active; further: potency means the concentration at half of the fitted maximal effect; on the % scale 0 is the no-effect control and ±100 the full control effect; nearly all actives have a fitted effect of over 50% in size
BAZ2B inh – qHTS Assay for Inhibitors of BAZ2B; Bromodomain adjacent to zinc finger domain protein 2B (Homo sapiens), Q9UIF8; AlphaScreen BAZ2B-H3K14Ac peptide displacement; Potency, µM (titrated, usually from 114 µM), inactives show at the highest dose activity change, negative = inhibition, actives largely listed as inhibitors; 360,000 tested, 4.4% active; further: potency means the concentration at half of the fitted maximal effect; on the % scale 0 is the no-effect control and ±100 the full control effect; nearly all actives have a fitted effect of over 60% in size
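BAZ2B (50 nM) with biotin-H3(5-23)K14Ac peptide (50 nM) in PBS pH 7.4, 0.01% Tween-20, preformed 30 min, then compound 30 min at room temperature; top concentration 110uM. AlphaScreen streptavidin donor/nickel chelate acceptor beads (10 ug/mL final), 20 min dark, signal read.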
PI5P4Ka inh – qHTS for Inhibitors of phosphatidylinositol 5-phosphate 4-kinase (PI5P4K). PI5P4Kalpha enzyme, ADP-Glo luminescence, 60 min; stronger effect = lower value. max response, %. 330,000 tested, 1.2% active. Phosphatidylinositol 5-phosphate 4-kinase type-2 alpha (Homo sapiens), P48426; active means max response of -50% or lower; inconclusive means between -30% and -50%; inactive means -30% or higher; further: value at the top dose of about 77 µM; on the % scale 0 is the no-effect control and ±100 the full control effect
Target sequence (P48426 whole entry, looked up): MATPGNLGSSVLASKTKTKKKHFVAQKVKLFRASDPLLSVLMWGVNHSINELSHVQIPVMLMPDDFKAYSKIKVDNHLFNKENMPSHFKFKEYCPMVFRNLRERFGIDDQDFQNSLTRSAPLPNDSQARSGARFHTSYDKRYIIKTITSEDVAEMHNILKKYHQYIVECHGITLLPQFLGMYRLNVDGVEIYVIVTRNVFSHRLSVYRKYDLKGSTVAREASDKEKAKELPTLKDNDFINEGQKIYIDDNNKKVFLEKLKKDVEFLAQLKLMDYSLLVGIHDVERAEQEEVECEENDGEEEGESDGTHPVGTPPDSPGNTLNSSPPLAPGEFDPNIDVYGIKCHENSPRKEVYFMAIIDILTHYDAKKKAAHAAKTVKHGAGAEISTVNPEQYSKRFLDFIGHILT
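Reactions run in 0.038 M HEPES pH 7.4, 0.28 mM EGTA, 0.1% CHAPS and 5% DMSO, with PI5P4Kalpha, substrate, compound and 5 microM ATP final, one hour at room temperature. Readout is ADP-Glo luminescence.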
PLK1 PBD block – qHTS for Inhibitors of PLK1-PDB (polo-like kinase 1 - polo-box domain): Primary Screen | Serine/threonine-protein kinase PLK1 (Homo sapiens), P53350 | Plk1 PBD binding of FITC phosphopeptide, fluorescence polarization | Potency, µM, for the others: max response, negative = inhibition, hits mostly inhibitors | 360,000 tested, 2.8% active; further: potency means the concentration at half of the fitted maximal effect; series mostly up to about 57 µM; on the % scale 0 is the no-effect control and ±100 the full control effect; nearly all actives have a fitted effect of over 65% in size
The depositor's hits bear a star; ? = inconclusive; nt = no result given; ! = a repeat was not active; [ ] = another dose, or the depositor's remark. Unless noted, the call rests on the fitted dose curve; in most records, active means well fitted curve in the direction sought with a large enough effect; inconclusive means small, poorly fitted or top-dose-only effect, or another doubt; inactive means no such curve, though single readings can be large; an effect the other way counts as inactive or inconclusive.

SMILES	HP1b binding inh	G9a block	JMJD2A Tudor inh	BAZ2B inh	PI5P4Ka inh	PLK1 PBD block
CC(C)CC(=O)Nc1ccc(C(=O)COC(=O)C2CC(=O)N(Cc3ccccc3)C2)cc1 (stereo not drawn)	23%	-22%[59 µM]	-3%	7%	1	-5%
O=C(CSc1nncs1)Nc1ccc2[nH]c(=O)[nH]c2c1	31%	11µM*	-15%	0%	?	1%
CCOC(=O)c1ccc(C#Cc2ccc3c(c2)C(C)(C)CCS3)nc1	nt	108%[12.7 µM]	nt	nt	nt	nt
CC(C)(C)C1CCc2c(sc3c2C(=O)NC(c2ccco2)N3)C1 (stereo not drawn)	13%	10µM*	?	-1%	nt	?
COc1cccc(Cn2c(=O)c(-c3cccs3)nc3cnc(N(C)C)nc32)c1	nt	11%[0.501 µM]	nt	nt	nt	nt
COc1ccc(/C(C)=C2/SC(=S)N(CCC(=O)O)C2=O)cc1	-24%	-18%	?	?	nt	-16%
CC/C(=C\C1CCCCC1)C(NP(=O)(c1ccccc1)c1ccccc1)c1ccccc1 (stereo not drawn)	0%	?	?	-34%	7	2%
CCOc1ccc(-c2nc(CSCC(=O)N3CCN(C(=O)c4ccco4)CC3)c(C)o2)cc1	34%	50µM*	-13%	-2%	-1	-1%
COc1ccc(N2CCN(S(=O)(=O)c3c(C)[nH]c(C)c3C(=O)N3CCCC3)CC2)cc1	43%	-6%	-20%	-35%	-6	-11%
Cc1ccc(-c2nc(CS(=O)CC(=O)N3CCN(c4ccc(F)cc4)CC3)c(C)o2)cc1 (stereo not drawn)	47%	14µM*!	?	28µM*!	5	-4%
Cn1c2c(c(=O)n(C)c1=O)C(CC(=O)Nc1ccccc1)C(=O)N2 (stereo not drawn)	14%	-22%[59 µM]	-2%	10%	nt	-7%
CCOc1ccccc1Nc1nc(-c2sc(NC(=O)c3ccccc3)nc2C)cs1	nt	32µM*	nt	?	nt	nt
COc1ccc(-n2c(=O)/c(=C\c3cccs3)s/c2=C(/C#N)C(=O)N2CCN(C)CC2)cc1	26%	50µM*	-13%	-18%	0	-16%
CCc1nn(CC(=O)NCCCOC)c(=O)c2cc3ccccc3n12	38%	3%[59 µM]	8%	3%	nt	nt
Cc1cc(N/N=C/c2ccccc2Br)nc2ccccc12	27%	31%	-32%	-3%	-4	0%
CS(=O)(=O)N(CC(=O)N1CCN(Cc2ccc3c(c2)OCO3)CC1)Cc1ccc(Cl)cc1	7%	?	-27%	56µM*	nt	-2%
O=C(CN1CCN(C(=O)c2ccco2)CC1)Nc1ccc(Cl)c(S(=O)(=O)N2CCOCC2)c1	24%	56µM*	-5%	nt	2	-3%
CCOc1ccc(NC(=O)N2CCOc3ccccc32)cc1	33%	-17%[59 µM]	-14%	-9%	nt	nt
COc1cc(NS(=O)(=O)c2cc(NC(C)=O)ccc2OC)c(OC)cc1NC(=O)c1ccccc1	-7%	nt	-31%	nt	?	2%
COc1ccc(-c2nn(-c3ccccc3)cc2/C=C2/SC(=S)N(CCC(=O)O)C2=O)cc1	35µM*	40µM*	20µM*	18µM*	2	21µM*
COc1cc(CN2CCN(c3cccc(C)c3C)CC2)cc([N+](=O)[O-])c1O	?	11µM*	2.2µM*	50µM*	-11	-20%
CC1(C)CC(=O)C2=C(C1)N1C(=C(C#N)C2c2ccccc2Cl)N=C(N)c2ccccc21 (stereo not drawn)	27%	-10%	?	?	-2	-7%
Cc1cccc(C)c1NC(=O)COC(=O)Cc1ccsc1	28%	-7%[59 µM]	-1%	-1%	-3	-5%
CN(C)S(=O)(=O)c1cccc(-c2csc(N/N=C/c3ccco3)n2)c1	?	-15%[12.7 µM]	?	35µM*	?	-19%
COC(=O)CCNC(=O)NC(CCC(C)C)c1c(-n2cccc2)sc2c1CCN(C)C2 (stereo not drawn)	5%	?	-25%	-30%	nt	nt
SMILES	HP1b binding inh	G9a block	JMJD2A Tudor inh	BAZ2B inh	PI5P4Ka inh	PLK1 PBD block
C1=C(CCNc2ncnc3c2[nH]c2ccccc23)CCCC1	-17%	56µM*	-34%	?	-14	-6%
O=C(Cn1c(=O)n(Cc2ccccc2)c(=O)c2sc3ccccc3c21)Nc1ccc(F)cc1	1%	-26%[59 µM]	-11%	2%	nt	nt
O=C1NN(c2cccc(Br)c2)C(=O)/C1=C\c1ccc(N2CCOCC2)cc1	5%	79µM*	?	?	-2	?
Nc1ccc(N2CCOCC2)c(S(=O)(=O)Nc2cc(Cl)ccc2Cl)c1	2%	35µM*	?	-35%	?	-14%
Brc1cccc(Nc2nc(-c3cccnc3)cs2)c1	38%	nt	-12%	-1%	-1	-9%
CCN1CCCC1Cn1cnc2c([nH]c3cccc(Cl)c32)c1=O (stereo not drawn)	16%	32µM*	-13%	-22%	3	-10%
CCN(CCO)c1ccc(NC(=S)Nc2cccc(S(=O)(=O)N(C)C)c2)cc1	-18%	?	-9%[11.4 µM]	?	-11	27µM*
Cc1cn2c(=O)cc(COC(=O)c3ccc(NC(=O)COc4ccc(C)c(C)c4)cc3)nc2s1	22%	0%[12.7 µM]	12%	-13%	nt	nt
COc1ccccc1NC(=S)NCc1ccccn1	15%	?	-13%	1%	-2	-22%
Cc1ccc(NC(=O)c2ccco2)cc1C	-6%	5%[59 µM]	-21%[11.4 µM]	?	-24	21µM*
O=C(O)/C(=C/c1ccco1)NC(=O)c1ccccc1	-3%	45µM*	?	-30%	-10	-24%
NS(=O)(=O)c1ccc(N=Nc2ccc(O)c3ncccc23)cc1	?	50µM*	20µM*	3.5µM*	-79*	-6%
COC(=O)/C=C1\S/C(=N/NC(=O)c2ccccc2)NC1=O	33%	?	-19%	?	-17	-3%
Nc1ccc(N2CCCCC2)c2nonc12	?	nt	56µM*	25µM*	-14	-28%
S=c1nc(-c2ccc(Cl)cc2)[nH][nH]1	?	0.56µM*	?	-26%	?	38µM*
COc1cc([N+](=O)[O-])cc(/C=N/NC(=O)C(C)Nc2cccc3ccccc23)c1O (stereo not drawn)	-29%	45µM*	?	45µM*	-50*	-16%
CCN1CCN(S(=O)(=O)c2ccc(Cl)c(C(=O)Oc3ccc(CC(=O)OC)cc3)c2)CC1	19%	nt	-14%	nt	2	-3%
Clc1cccc(Cl)c1OCCCCN1CCCCC1	?	22µM*	20µM*	79µM*	-3	5%
